KCNH2 WT inh: qHTS for Inhibitors of KCHN2 3.1: Wildtype qHTS; Voltage-gated inwardly rectifying potassium channel KCNH2 (Homo sapiens), Q12809; U2OS, BacMam KCNH2, thallium flux FluxOr; stronger effect = lower value; activity change, % at 1.84 µM; 340,000 compounds, 0.37% hits; AID 720551, 2013;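 active = maximum activity change below -70%; inconclusive = maximum activity change between -70% and -50%; inactive = maximum activity change above -50%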; note: % is set by controls: 0 for no effect and ±100 for the full control effect
Target sequence (Q12809 whole entry, looked up): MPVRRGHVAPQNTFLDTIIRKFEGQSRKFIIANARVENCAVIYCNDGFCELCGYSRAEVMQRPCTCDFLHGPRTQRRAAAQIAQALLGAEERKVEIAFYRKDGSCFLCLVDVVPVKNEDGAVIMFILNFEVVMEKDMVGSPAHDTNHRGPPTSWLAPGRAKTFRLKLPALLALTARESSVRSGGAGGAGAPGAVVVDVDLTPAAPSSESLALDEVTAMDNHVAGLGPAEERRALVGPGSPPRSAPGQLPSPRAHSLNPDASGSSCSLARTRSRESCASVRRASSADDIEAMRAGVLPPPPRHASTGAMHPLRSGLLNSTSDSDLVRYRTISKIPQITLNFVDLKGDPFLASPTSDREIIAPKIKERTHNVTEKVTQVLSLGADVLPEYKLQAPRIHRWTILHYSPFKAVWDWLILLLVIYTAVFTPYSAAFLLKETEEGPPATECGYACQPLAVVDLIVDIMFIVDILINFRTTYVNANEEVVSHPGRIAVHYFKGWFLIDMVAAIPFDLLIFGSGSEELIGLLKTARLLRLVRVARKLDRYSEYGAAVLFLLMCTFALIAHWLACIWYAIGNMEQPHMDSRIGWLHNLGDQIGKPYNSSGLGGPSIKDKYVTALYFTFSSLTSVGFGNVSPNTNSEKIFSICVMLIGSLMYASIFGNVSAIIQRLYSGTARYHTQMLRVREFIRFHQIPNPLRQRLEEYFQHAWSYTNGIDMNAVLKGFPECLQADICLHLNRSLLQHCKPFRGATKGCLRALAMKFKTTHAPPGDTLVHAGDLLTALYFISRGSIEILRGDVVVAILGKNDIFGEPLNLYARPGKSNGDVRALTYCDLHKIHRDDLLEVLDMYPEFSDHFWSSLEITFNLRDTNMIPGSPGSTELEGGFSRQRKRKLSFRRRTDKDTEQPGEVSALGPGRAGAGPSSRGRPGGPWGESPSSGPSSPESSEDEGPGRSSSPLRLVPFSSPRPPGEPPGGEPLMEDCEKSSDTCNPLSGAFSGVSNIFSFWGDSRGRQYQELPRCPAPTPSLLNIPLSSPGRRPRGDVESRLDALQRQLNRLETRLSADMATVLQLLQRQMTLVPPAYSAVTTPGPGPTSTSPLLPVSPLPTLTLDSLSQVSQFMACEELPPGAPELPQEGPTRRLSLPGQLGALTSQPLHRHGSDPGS
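U2OS cells were transduced with wild-type KCNH2 virus (2.03 x 10^8 / mL) for 4 h at room temperature, then cultured overnight at 37 C. Thallium flux was read with FluxOr dye. Rate constants were normalized to DMSO controls.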
KB-V1 cytotox: qHTS assay for MDR1-selective chemotherapeutics: Primary screen using the drug-selected MDR subline cells KB-V1. KB-V1 MDR cells viability, CellTiter-Glo, 72 h. Potency, µM (titrated, usually from 46.1 µM), actives largely listed as cytotoxic. 400,000 compounds, 3.4% hits. AID 1347076, 2019; note: potency is the fitted concentration of half-maximal effect; % is set by controls: 0 for no effect and ±100 for the full control effect; nearly all actives have a fitted effect of over 60% in size
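qHTS viability screen in drug-selected KB-V1 MDR cells: 72 h compound treatment at 37 degrees C, ATP luminescence end point.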
KCNH2 3.1 block: qHTS for Inhibitors of KCHN2 3.1: Mutant qHTS. Potassium voltage-gated channel subfamily H member 2, brain isoform KCNH2 3.1 (human). U2OS KCNH2 3.1, thallium flux FluxOr; stronger effect = lower value. activity change, % (tested at about 1.8 µM). 340,000 compounds, 0.95% hits. AID 720553, 2013;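 active = maximum activity change below -70%; inconclusive = maximum activity change from -70% to -50%; inactive = maximum activity change above -50%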;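 note: thallium influx rate constant from kinetic fluorescence after stimulation buffer; % is set by controls: 0 for no effect and ±100 for the full control effect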
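We transduce U2OS cells with the mutant 3.1 virus, culture them overnight, load FluxOr with Red40 quencher for 45 min, then add stimulation buffer and read kinetically for 2 min to derive a normalized rate constant.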
KB-3-1 cytotox: qHTS assay for MDR1-selective chemotherapeutics: Primary screen using the parental adenocarcinoma cell KB-3-1; Potency, µM (highest dose often 46.1 µM), most hits filed as cytotoxic; AID 1347075, 2019; KB-3-1 viability, CellTiter-Glo ATP luminescence, 72 h; 400,000 compounds, 1.4% hits; note: potency is the fitted concentration of half-maximal effect; % is set by controls: 0 for no effect and ±100 for the full control effect; nearly all actives have a fitted effect of over 60% in size
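Using CellTiter-Glo luminescence, growth of non-resistant KB-3-1 adenocarcinoma cells is assessed 72 h after pin-tool compound addition at 37 °C. Normalized responses across the concentration series yield fitted curves.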
MCF10A rerep: A quantitative high throughput screen for small molecules that induce DNA re-replication in MCF 10a normal breast cells; MCF 10A DNA re-replication, Hoechst nuclear intensity, 48 h; Potency, µM (top dose mostly 46.1 µM), for the others: at the top dose activity, positive = re-replication, most hits filed as activators; 350,000 compounds, 2.9% hits; note: potency is the fitted concentration of half-maximal effect; % of control where 0% means no effect; nearly all actives have a fitted effect of over 50% in size
SW480 rerep: A quantitative high throughput screen for small molecules that induce DNA re-replication in SW480 colon adenocarcinoma cells | SW480 DNA re-replication, Hoechst DNA content imaging, 48 h | Potency, µM (titrated, usually from 46.1 µM), for inactives: at the highest dose re-replication activation, actives largely listed as activators | 340,000 compounds, 1.8% hits | AID 624297, 2012; note: potency is the fitted concentration of half-maximal effect; % of control where 0% means no effect; nearly all actives have a fitted effect of over 55% in size
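DNA re-replication was detected as more nuclei of elevated Hoechst intensity after 48 hr exposure to compound (23 nL pinned per well of 250 cells).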
Starred values were filed as active, the others as inactive; [ ] = remark or other dose. Most compounds without a hit are left out; they make up all but 7.6% or so of the library. Unless noted, calls come from the whole dose curve; as a rule, active = well fitted curve in the direction sought with a large enough effect; inconclusive = small, poorly fitted or top-dose-only effect, or another doubt; inactive = no such curve, though single readings can be large; an effect the other way counts as inactive or inconclusive.

Fc1ccc(OCCCCCN2CCCC2)cc1 was read as KCNH2 WT inh 9, KB-V1 cytotox inactive, KCNH2 3.1 block -98*, KB-3-1 cytotox inactive, MCF10A rerep -2% and SW480 rerep 13%.
`O=C(CBr)Nc1c2c(nn1-c1ccccc1)CSC2` gave KCNH2 WT inh 0, KB-V1 cytotox inactive, KCNH2 3.1 block -8, KB-3-1 cytotox inactive, MCF10A rerep -7% and SW480 rerep -5%.
O=C(/C=C/c1ccc(Br)o1)NC(c1ccccc1)c1ccccc1 was read as KCNH2 WT inh 3, KB-V1 cytotox 23µM*, KCNH2 3.1 block -45, KB-3-1 cytotox inactive, MCF10A rerep 1% and SW480 rerep 14%.
`O=C1CCC(C(=O)NCc2ccc3c(c2)OCO3)N1` (stereo unspecified) gave KCNH2 WT inh -7, KB-V1 cytotox inactive, KCNH2 3.1 block 6, KB-3-1 cytotox inactive, MCF10A rerep -2% and SW480 rerep -10%.
O=C1C(=Cc2cn(-c3ccccc3)nc2-c2ccc(OCc3ccc(Cl)cc3)cc2)SC(=S)N1CCS(=O)(=O)O was read as KB-V1 cytotox inconclusive and KB-3-1 cytotox 8.2µM*.
Nc1ccc2nc(SCC(=O)c3ccccc3)sc2c1 was read as KCNH2 WT inh 5, KB-V1 cytotox inactive, KCNH2 3.1 block -8, KB-3-1 cytotox inactive, MCF10A rerep 3% and SW480 rerep -13%.
For COC(=O)C1CCN(c2ccc([N+](=O)[O-])cc2[N+](=O)[O-])CC1 the results were KB-V1 cytotox 16µM*, KCNH2 3.1 block -2, KB-3-1 cytotox inactive, MCF10A rerep -7% and SW480 rerep -89%.
For NC(=O)c1ccc(NC(=O)COC(=O)CC23CC4CC(CC(Br)(C4)C2)C3)cc1 the results were KCNH2 WT inh 11, KB-V1 cytotox inactive, KCNH2 3.1 block 11, KB-3-1 cytotox inactive, MCF10A rerep 24% and SW480 rerep inconclusive.
Screening Cc1cccn2c(=O)c3cc(C(=O)NCc4ccc(F)cc4)c(=N)n(CC4CCCO4)c3nc12 (stereo unspecified) returned KCNH2 WT inh -5, KB-V1 cytotox inactive, KCNH2 3.1 block -10, KB-3-1 cytotox inactive, MCF10A rerep 15% and SW480 rerep inconclusive.
Screening CC1=C(C(=O)OCc2ccccc2)C(c2cccc([N+](=O)[O-])c2)NC(=O)N1C (stereo unspecified) returned KCNH2 WT inh -10, KB-V1 cytotox inconclusive, KCNH2 3.1 block -2, KB-3-1 cytotox inactive, MCF10A rerep 0.82µM* and SW480 rerep -59%.
For COc1ccc(OC)c(NC(=O)CSC2=Nc3ccccc3C3=NC(CC(=O)NCc4ccc5c(c4)OCO5)C(=O)N23)c1 (stereo unspecified) the results were KB-V1 cytotox inactive and KB-3-1 cytotox inactive.
`O=C(Nc1cccnc1)c1ccc2snnc2c1` gave KCNH2 WT inh -151*, KB-V1 cytotox inactive, KCNH2 3.1 block -125*, KB-3-1 cytotox inactive, MCF10A rerep -1% and SW480 rerep 1%[9.22 µM].
N#C/C(=C(/O)c1ccc([N+](=O)[O-])o1)c1nc2ccccc2[nH]1 was read as KCNH2 WT inh 3, KB-V1 cytotox inconclusive, KCNH2 3.1 block 8, KB-3-1 cytotox inconclusive, MCF10A rerep 3.3µM* and SW480 rerep inconclusive.
CCN1C(=O)C(CC(=O)Nc2ccc(Cl)cc2)N(NC(=O)c2ccncc2)C1=S (stereo unspecified) was read as KCNH2 WT inh -5, KB-V1 cytotox inconclusive, KCNH2 3.1 block -4, KB-3-1 cytotox inactive, MCF10A rerep 9% and SW480 rerep -13%.
Screening COc1ccc(NC(=O)N2CCN(c3ccc([N+](=O)[O-])cc3)CC2)cc1OC returned KCNH2 WT inh 8, KB-V1 cytotox inactive, KCNH2 3.1 block -36, KB-3-1 cytotox inactive, MCF10A rerep 8% and SW480 rerep -5%.
`CCOC(=O)c1c(NC(=O)C(Sc2ccccc2)c2ccccc2)sc(C(N)=O)c1C` (stereo unspecified) gave KCNH2 WT inh 15, KB-V1 cytotox inconclusive, KCNH2 3.1 block 1, KB-3-1 cytotox inconclusive, MCF10A rerep 16% and SW480 rerep 3%.
Screening CN(Cc1ccno1)Cc1cn(Cc2ccccc2)nc1-c1ccc2c(c1)OCO2 returned KCNH2 WT inh -14, KB-V1 cytotox inconclusive, KCNH2 3.1 block -95*, KB-3-1 cytotox inactive, MCF10A rerep 3% and SW480 rerep -6%.
CCOC(=O)CSc1nc(N)c(C#N)c(-c2cccs2)c1C#N was read as KCNH2 WT inh 3, KB-V1 cytotox inactive, KCNH2 3.1 block 3, KB-3-1 cytotox inactive, MCF10A rerep -3% and SW480 rerep 2%.
For CCOc1ccc2c(c1)-c1c(ssc1=S)C(C)(C)N2C(=O)c1ccco1 the results were KCNH2 WT inh 0, KB-V1 cytotox inconclusive, KCNH2 3.1 block 3, KB-3-1 cytotox inconclusive, MCF10A rerep 4.1µM* and SW480 rerep 16µM*.
For O=C(CCCCCN1C(=O)CCC1=O)Nc1ccc(Cl)c(C(F)(F)F)c1 the results were KCNH2 WT inh -25, KB-V1 cytotox 16µM*, KCNH2 3.1 block 7, KB-3-1 cytotox inactive, MCF10A rerep 3% and SW480 rerep -1%.
`COc1ccccc1C(CC(=O)Nc1ccc(C)c(C)c1)c1ccc(OC(C)C)cc1` (stereo unspecified) gave KCNH2 WT inh -8, KB-V1 cytotox inactive, KCNH2 3.1 block -8, KB-3-1 cytotox inactive, MCF10A rerep -15% and SW480 rerep inconclusive.
For CCOC(=O)c1c(/N=C/N(C)C)sc(/C=N/Nc2ccccc2)c1-c1ccc(Cl)cc1 the results were KCNH2 WT inh 5, KB-V1 cytotox inactive, KCNH2 3.1 block -12, KB-3-1 cytotox inactive, MCF10A rerep 21µM* and SW480 rerep inconclusive.
Screening CC(=O)N/C(=C/c1ccc2c(c1)OCO2)C(=O)NCC(=O)O returned KCNH2 WT inh -8, KB-V1 cytotox inactive, KCNH2 3.1 block 5, KB-3-1 cytotox inactive, MCF10A rerep 7% and SW480 rerep -7%.
`CC(C)(C)c1ccc(OCCC(=O)NCC(c2cccs2)N2CCOCC2)cc1` (stereo unspecified) gave KCNH2 WT inh 8, KB-V1 cytotox inactive, KCNH2 3.1 block 2, KB-3-1 cytotox inactive, MCF10A rerep 24% and SW480 rerep -30%.
`C=CCn1c(SCC(=O)Nc2cc(C)c(Cl)cc2OC)nnc1-c1ccco1` gave KCNH2 WT inh 24, KB-V1 cytotox 2.3µM*, KCNH2 3.1 block -22, KB-3-1 cytotox inactive, MCF10A rerep 18% and SW480 rerep -12%.
